Laboratory results as given in the supplement of paper PMC10681739.

The sequences below were run against T1, ETS1 (UniProt P14921) (assay: TF binding intensity (PBM fluorescence), negative control probe (arbitrary fluorescence units); higher = stronger binding).
T1 sequence: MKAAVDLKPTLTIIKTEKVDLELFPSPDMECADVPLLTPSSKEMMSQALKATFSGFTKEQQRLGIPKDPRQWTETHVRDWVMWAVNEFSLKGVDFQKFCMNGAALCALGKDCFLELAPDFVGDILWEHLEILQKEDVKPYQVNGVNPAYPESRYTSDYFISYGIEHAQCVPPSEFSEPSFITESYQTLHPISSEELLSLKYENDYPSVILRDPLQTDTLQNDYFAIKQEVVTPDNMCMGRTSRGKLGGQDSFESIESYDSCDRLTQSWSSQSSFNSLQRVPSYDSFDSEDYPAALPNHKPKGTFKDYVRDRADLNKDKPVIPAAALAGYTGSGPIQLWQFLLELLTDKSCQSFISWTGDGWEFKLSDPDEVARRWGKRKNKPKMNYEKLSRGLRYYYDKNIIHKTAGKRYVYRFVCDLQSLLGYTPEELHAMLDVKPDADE
Procedure: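 gcPBM negative-control 36-bp genomic probes lacking TF binding sites. Each was incubated with recombinant human ETS1 or RUNX1 alone and detected by antibody fluorescence. Values are medians over replicate spots (4 spots for the ETS1-RUNX1 arrays, 3 for the ETS1-ETS1 array). The probes sit in constant array flanks that are not printed.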

| Sequence | TF binding intensity |
| --- | --- |
| CTGAAATTAACCCAAAGGTTGTGTGTGGACCTCCCT (protein concentration 10 nM) | 109 |
| ATAATGGAAAGCGAAACCGCAGATTAAGCAGGGACT (protein concentration 1 nM) | 398 |
| ACAGGCCCTCCAGGTGTTGAAACCATGCTGGGCTGA (protein concentration 10 nM) | 102 |
| TGCTCTAGAGATGTGATCGTCCTCATTTCATGAAGG (protein concentration 10 nM) | 121 |
| GATGCTCTGATACGCGCTGAAAAGAAGTCAGGCTTC (protein concentration 10 nM) | 134 |
| TAGGGAATGGTGAGCTGTGGTTTGTGGCTTCATGGA (protein concentration 1 nM) | 443 |
| TCCTCTGGTCTCTAAACCACAGCCTCCACCAGCAAC (protein concentration 1 nM) | 442 |
| CACCTCCTAAACAAAGCCGCATAGGTGATGGTGATG (protein concentration 1 nM) | 463 |
| TGACCGGCAGGCCCGAAGCCCCCTGGGATGCCTGGC (protein concentration 10 nM) | 105 |
| CACACCCGCCTGTTACCCACATGCACAAGCAGTCTG (protein concentration 1 nM) | 449 |
| ATTTGGGTTCCAGCCCGCTAGCCTGCCTTTTCTCAT (protein concentration 10 nM) | 92.9 |
| CTGCTGGGTGGAGTGTGGACAAGCGGCCTTTGCATC (protein concentration 10 nM) | 150 |
| TGATCTTTGCTTTGCTTTTTGAAAGATCTGGCAAGG (protein concentration 10 nM) | 104 |
| GGCTGAGGTGTCTGTGTTGGCAGCAGGAGCCTCTCT (protein concentration 10 nM) | 128 |
| CAACGCAGACTACTAACCACTAGAGAATCCCAAGGC (protein concentration 1 nM) | 485 |
| ATAAGCCAATTTTTTTTACATTTATGAAATGAGAGA (protein concentration 10 nM) | 105 |
| ATAAAGTACATTAATTCATTCATCCAGCAAGAGTGT (protein concentration 10 nM) | 122 |
| GGCTGGTAGAAATACTGCGGCTAATAAAGGCGTGGA (protein concentration 1 nM) | 425 |
| CCTGAGGCCTGCCCCAGTCACCTGTATTTACCCTGC (protein concentration 10 nM) | 122 |
| GCTGGGAGACAGAGCCAGACACTGTCTCAAAAAAAA (protein concentration 10 nM) | 110 |
| TGACCATTTGAGGTTTGTGGTTATGCATATAAAATG (protein concentration 1 nM) | 577 |
| GTTTGGCTTTCAGAGTGTGGTTTGGATTCCTAACAG (protein concentration 1 nM) | 450 |
| GCCCTGAGACTTGCCTTGCAATGCCATGTTTGTGTA (protein concentration 10 nM) | 125 |
| GCTCGCCTACCCACTGATTGCCAGTGTCCTGGGTGA (protein concentration 10 nM) | 107 |
| CCTCGGGGGCCAATGTGTGCCTGTGGTGTGCGATTC (protein concentration 10 nM) | 121 |
| CCTATTAAATTCAGATTTGCAGTTTGTTTTTTATCA (protein concentration 10 nM) | 117 |
| TAAATCAAAAGATGACCAAGCTGGAGAGAAAAGTGA (protein concentration 10 nM) | 129 |
